Results on 18 compounds are retold here after ChEMBL document CHEMBL2218924, “A broad activity screen in support of a chemogenomic map for kinase signalling research and drug discovery” (Biochem J, 2013).

The target of assay [1] is Vascular endothelial growth factor receptor 3 (Homo sapiens) (UniProt P35916). The settings on record: at 10 µM.
The target of assay [2] is Macrophage colony-stimulating factor 1 receptor (Homo sapiens) (UniProt P07333). The settings on record: at 1 µM.
Assay [3] shares this target. The settings on record: at 10 µM.
Assay [4] addresses Tyrosine-protein kinase Fyn (Homo sapiens) (UniProt P06241). Conditions: at 1 µM.
The target is the same in assay [5]. Conditions: at 10 µM.
For assay [6], the target named is T1, Mitogen-activated protein kinase kinase kinase kinase 2 (Homo sapiens) (UniProt Q12851).
T1 sequence (whole entry): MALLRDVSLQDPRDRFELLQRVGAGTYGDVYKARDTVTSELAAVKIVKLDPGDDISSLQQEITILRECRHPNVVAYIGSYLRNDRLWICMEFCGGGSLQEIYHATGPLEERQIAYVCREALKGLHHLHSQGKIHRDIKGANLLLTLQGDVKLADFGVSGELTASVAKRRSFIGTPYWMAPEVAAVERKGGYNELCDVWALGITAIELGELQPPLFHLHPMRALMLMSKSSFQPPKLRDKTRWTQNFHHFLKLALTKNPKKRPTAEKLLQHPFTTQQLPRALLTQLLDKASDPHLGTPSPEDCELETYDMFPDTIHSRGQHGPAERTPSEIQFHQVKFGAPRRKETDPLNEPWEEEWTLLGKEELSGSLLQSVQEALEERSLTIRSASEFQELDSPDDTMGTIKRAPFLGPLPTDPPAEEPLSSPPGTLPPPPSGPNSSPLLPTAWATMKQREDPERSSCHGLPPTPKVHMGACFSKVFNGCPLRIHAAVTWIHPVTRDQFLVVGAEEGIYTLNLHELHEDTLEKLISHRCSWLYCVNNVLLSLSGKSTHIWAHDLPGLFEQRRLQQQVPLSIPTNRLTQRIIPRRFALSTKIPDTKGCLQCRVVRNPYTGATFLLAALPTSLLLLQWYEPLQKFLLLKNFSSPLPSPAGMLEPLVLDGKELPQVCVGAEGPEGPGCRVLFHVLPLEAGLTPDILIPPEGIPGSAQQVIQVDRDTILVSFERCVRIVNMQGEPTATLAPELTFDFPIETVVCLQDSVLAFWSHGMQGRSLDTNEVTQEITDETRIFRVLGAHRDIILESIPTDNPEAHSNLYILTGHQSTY
Conditions: at 1 µM.

The target of assay [7] is T1, Mitogen-activated protein kinase kinase kinase kinase 2 (Homo sapiens). Conditions: at 10 µM.
Assay [8] deals with G protein-coupled receptor kinase 5 (Homo sapiens) (UniProt P34947). Conditions: at 10 µM.
Chain of G protein-coupled receptor kinase 5 (Homo sapiens) (P34947 whole entry, looked up): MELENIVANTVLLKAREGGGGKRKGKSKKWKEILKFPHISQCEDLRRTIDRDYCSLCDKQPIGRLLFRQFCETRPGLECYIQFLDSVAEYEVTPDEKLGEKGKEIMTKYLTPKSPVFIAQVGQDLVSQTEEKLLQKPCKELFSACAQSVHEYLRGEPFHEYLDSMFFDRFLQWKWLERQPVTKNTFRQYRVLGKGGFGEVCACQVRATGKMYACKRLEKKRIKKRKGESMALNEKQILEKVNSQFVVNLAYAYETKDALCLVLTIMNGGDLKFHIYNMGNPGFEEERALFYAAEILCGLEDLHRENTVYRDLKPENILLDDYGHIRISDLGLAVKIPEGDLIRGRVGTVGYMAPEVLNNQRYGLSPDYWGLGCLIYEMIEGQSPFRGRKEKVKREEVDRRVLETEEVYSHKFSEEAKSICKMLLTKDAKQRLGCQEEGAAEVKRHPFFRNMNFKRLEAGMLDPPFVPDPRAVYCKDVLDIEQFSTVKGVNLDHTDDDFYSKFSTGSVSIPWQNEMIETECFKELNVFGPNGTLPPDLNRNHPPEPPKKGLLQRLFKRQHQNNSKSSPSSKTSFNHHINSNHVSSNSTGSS
Assay [9] deals with G protein-coupled receptor kinase 6 (Homo sapiens) (UniProt P43250). The settings on record: at 10 µM.
Chain of G protein-coupled receptor kinase 6 (Homo sapiens) (P43250 whole entry, looked up): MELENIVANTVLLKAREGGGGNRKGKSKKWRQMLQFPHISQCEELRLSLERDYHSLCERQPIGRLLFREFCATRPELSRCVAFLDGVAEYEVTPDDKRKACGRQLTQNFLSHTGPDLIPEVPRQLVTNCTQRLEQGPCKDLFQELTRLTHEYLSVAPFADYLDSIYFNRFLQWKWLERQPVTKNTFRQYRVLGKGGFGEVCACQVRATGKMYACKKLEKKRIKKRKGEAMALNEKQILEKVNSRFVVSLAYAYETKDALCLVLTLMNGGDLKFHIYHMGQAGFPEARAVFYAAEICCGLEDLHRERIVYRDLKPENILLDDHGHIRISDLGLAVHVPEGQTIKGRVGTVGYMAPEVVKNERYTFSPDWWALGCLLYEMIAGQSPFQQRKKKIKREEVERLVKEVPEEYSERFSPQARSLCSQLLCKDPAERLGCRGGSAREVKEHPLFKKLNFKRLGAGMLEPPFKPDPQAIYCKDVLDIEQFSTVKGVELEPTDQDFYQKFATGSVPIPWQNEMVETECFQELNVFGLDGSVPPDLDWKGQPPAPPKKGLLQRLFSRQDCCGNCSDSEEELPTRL
Assay [10] has as its target T2, Rhodopsin kinase GRK7 (Homo sapiens) (UniProt Q8WTQ7).
T2 sequence (whole entry): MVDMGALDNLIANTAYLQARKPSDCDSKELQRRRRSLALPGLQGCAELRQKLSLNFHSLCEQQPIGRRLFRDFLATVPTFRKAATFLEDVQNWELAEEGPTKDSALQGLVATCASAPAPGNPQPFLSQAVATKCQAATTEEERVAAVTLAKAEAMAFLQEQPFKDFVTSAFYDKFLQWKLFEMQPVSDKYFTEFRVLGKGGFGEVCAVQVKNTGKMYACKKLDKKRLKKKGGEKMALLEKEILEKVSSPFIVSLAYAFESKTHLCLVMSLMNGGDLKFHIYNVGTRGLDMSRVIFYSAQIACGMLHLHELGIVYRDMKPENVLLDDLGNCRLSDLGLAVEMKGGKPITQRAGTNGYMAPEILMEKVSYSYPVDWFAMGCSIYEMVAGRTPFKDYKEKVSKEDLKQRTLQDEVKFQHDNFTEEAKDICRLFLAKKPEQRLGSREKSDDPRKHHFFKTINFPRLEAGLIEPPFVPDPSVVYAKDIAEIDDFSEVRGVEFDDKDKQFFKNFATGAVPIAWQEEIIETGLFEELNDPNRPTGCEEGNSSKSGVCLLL
The settings on record: at 1 µM.

Chain of Macrophage colony-stimulating factor 1 receptor (Homo sapiens) (P07333 whole entry): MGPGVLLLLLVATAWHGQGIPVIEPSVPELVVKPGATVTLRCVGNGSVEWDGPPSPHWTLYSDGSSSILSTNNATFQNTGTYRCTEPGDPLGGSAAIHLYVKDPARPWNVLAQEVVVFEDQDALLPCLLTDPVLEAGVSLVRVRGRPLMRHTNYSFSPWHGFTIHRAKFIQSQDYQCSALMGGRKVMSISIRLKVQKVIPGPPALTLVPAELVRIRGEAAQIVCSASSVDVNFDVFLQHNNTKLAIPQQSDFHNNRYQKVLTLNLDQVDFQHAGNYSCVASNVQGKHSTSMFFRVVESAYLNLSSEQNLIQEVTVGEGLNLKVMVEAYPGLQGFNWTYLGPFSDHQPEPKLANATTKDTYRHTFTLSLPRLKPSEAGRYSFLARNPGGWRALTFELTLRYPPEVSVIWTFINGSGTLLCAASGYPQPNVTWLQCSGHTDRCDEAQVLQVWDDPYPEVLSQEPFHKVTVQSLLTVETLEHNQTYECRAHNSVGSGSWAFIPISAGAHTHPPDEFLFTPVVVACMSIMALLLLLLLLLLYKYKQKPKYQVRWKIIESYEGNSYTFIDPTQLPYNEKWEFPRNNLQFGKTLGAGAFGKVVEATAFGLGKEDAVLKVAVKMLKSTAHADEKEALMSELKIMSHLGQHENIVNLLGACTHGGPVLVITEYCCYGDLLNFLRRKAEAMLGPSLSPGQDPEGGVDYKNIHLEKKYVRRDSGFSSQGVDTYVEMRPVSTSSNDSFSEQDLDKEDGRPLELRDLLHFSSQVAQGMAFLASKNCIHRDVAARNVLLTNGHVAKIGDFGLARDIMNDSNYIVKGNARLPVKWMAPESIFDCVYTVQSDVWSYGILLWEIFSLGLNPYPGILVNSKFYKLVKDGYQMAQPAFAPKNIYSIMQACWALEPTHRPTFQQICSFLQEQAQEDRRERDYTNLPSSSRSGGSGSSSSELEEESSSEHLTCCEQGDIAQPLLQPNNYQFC
Chain of Vascular endothelial growth factor receptor 3 (Homo sapiens) (P35916 whole entry): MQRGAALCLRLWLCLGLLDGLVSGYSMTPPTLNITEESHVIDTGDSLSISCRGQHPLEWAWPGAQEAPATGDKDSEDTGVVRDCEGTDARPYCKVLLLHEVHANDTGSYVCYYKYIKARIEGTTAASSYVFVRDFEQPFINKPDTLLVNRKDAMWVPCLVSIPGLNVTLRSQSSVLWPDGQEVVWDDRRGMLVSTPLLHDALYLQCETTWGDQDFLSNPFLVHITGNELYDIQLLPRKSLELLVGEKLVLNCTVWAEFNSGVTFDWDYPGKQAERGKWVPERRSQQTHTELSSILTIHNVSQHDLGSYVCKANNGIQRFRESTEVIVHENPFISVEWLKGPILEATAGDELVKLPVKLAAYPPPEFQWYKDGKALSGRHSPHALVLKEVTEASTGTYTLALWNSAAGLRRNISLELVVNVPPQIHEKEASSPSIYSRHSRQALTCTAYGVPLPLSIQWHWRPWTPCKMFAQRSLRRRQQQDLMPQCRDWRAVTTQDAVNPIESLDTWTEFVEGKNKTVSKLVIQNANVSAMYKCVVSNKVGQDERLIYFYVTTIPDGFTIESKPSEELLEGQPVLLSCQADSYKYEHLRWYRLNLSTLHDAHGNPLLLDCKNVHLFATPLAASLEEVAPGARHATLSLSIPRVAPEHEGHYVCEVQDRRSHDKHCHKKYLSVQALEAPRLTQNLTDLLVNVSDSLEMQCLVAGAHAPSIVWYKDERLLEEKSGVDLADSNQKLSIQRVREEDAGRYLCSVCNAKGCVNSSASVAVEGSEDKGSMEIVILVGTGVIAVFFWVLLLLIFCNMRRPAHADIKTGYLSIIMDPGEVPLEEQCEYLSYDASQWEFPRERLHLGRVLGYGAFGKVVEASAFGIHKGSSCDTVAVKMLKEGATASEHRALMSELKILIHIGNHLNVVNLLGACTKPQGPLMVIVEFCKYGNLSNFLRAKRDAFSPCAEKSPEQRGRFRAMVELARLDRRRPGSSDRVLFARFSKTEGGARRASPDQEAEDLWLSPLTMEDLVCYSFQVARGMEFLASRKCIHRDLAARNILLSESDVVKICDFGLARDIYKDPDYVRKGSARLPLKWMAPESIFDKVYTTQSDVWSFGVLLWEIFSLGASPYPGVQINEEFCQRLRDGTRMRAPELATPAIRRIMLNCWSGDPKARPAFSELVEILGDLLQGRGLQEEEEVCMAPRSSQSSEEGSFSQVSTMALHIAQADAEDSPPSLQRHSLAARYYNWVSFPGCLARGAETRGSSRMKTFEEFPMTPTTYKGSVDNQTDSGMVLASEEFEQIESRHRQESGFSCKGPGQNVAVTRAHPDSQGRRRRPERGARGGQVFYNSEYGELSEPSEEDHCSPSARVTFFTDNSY
Chain of Tyrosine-protein kinase Fyn (Homo sapiens) (P06241 2-537 limits assumed): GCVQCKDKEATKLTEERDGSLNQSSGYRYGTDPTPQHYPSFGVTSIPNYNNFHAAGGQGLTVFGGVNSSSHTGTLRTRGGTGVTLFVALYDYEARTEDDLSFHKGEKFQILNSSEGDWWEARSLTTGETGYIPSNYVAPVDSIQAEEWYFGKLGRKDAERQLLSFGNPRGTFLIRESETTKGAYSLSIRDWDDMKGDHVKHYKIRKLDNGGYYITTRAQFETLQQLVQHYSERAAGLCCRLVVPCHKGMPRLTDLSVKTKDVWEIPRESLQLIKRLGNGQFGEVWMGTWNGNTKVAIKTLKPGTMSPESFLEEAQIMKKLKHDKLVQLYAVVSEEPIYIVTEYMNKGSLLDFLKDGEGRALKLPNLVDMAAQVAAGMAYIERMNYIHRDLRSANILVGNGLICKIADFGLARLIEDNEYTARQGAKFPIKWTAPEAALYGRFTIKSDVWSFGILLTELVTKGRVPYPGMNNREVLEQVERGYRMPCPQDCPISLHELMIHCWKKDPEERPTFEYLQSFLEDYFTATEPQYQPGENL

As to `COc1ccc(C(=O)Nc2sc3c(c2C(N)=O)CCCC3)cc1OC`, the residual activity in assay [1] is 12%; in assay [2], 39%; in [3] it was 43%; in [4] it was 79%; in [5], 95%; in [6], 81%. For the same compound, the residual activity in [7] amounted to 81%; in assay [8] it was 93%; in assay [9] it was 84%; in assay [10], 92%.
As to `Cc1cncc2cccc(S(=O)(=O)N3CCCN(C(=O)CN)C[C@H]3C)c12`, the residual activity in [1] worked out at 51%; in [2] it was 73%; in assay [3], 78%; in [4], 93%; in assay [5], 78%; in assay [6] it was 82%. The residual activity is 46% in assay [7], 68% in [8], 51% in [9] and 79% in assay [10].
For `Cn1cnc2cc3c(Nc4cccc(Br)c4)ncnc3cc21`, the residual activity in assay [1] turned out to be 8%; in [2], 94%; in [3] it was 37%; in assay [4], 67%; in assay [5], 34%; in [6] it was 86%. For the same compound, the residual activity in assay [7] was found to be 70%; in assay [8], 93%; in assay [9], 96%; in [10], 100%.
In the case of `Cn1nc2c3c(cccc31)C(=O)c1ccccc1-2`, the residual activity in [1] stood at 16%; in [2] it was 72%; in [3] it was 51%; in assay [4], 65%; in assay [5] it was 3%; in assay [6] it was 60%. Also, the residual activity in assay [7] came to 19%; in [8], 98%; in assay [10] it was 92%.
`CN(C)CCCn1cc(C2=C(c3c[nH]c4ccccc34)C(=O)NC2=O)c2ccccc21`: the residual activity in assay [2] is 50%; in [3], 30%; in [4] it was 102%; in [5] it was 70%; in assay [6], 75%; in [7], 22%. The residual activity in assay [8] came to 9%; in [9] it was 32%; in assay [10], 58%.
`CO[C@@H]1[C@H](N(C)C(=O)c2ccccc2)C[C@H]2O[C@]1(C)n1c3ccccc3c3c4c(c5c6ccccc6n2c5c31)C(=O)NC4`: the residual activity in assay [1] amounted to 3%; in assay [2], 0%; in [3] it was 1%; in assay [4], 6%; in [5] it was 10%; in [6], 4%. In addition, the residual activity was 0% in assay [7], 74% in assay [8], 70% in assay [9] and 8% in assay [10].
Regarding `COc1cc2ncnc(Nc3ccc(Oc4ccccc4)cc3)c2cc1OC`, the residual activity amounted to 0% in assay [1]; 49% in assay [2]; 53% in [3]; 2% in [4]; 0% in assay [5]; 104% in assay [8]. Moreover, the figures for the residual activity in [9] and in assay [10] were 88% and 103%, respectively.
With `O=C1Nc2ccc(Br)cc2/C1=C\c1cc2c([nH]1)CCCC2`, the residual activity in assay [1] came to 1%; in assay [2], 11%; in assay [3], 3%; in assay [6], 24%; in assay [7], 42%; in [8], 100%.
With `CC[n+]1c(/C=C/N(C)c2ccccc2)n(-c2ccccc2)c2ccc(-c3nc4ccccc4s3)cc21`, the residual activity in [1] came out at 52%; in [2], 93%; in assay [3], 71%; in assay [4], 101%; in assay [5], 60%; in assay [6], 103%. The residual activity in assay [7] stood at 73%; in [8], 91%; in assay [9], 93%; in assay [10], 112%.
`O=C1Nc2cc(Br)ccc2/C1=C1/Nc2ccccc2/C1=N\O`: the residual activity in [1] turned out to be 1%; in [2] it was 5%; in [3], 8%; in assay [4] it was 1%; in assay [5], 2%; in assay [6], 16%. In addition, the residual activity turned out to be 25% in assay [7], 98% in assay [8], 86% in [9] and 94% in [10].
As for `COc1cc2ncnc(Nc3ccc(NC(=O)c4ccccc4)cc3)c2cc1OC`, the residual activity in assay [1] was found to be 14%; in assay [2] it was 84%; in assay [3], 79%; in assay [4], 100%; in [5], 48%; in [7], 70%. Moreover, the residual activity in assay [8] was 89%; in assay [9], 94%; in assay [10], 110%.
For the compound `Cc1nc2cc3nc(-c4cccs4)cnc3cc2n1C`, the residual activity in assay [1] was determined as 2%; in assay [2], 52%; in assay [3] it was 8%; in assay [4] it was 103%; in assay [5], 69%; in assay [6], 110%. In addition, the residual activity came out at 85% in [7], 77% in assay [8], 92% in [9] and 113% in assay [10].
Take `COc1cccc(-c2cc(=O)c3ccccc3o2)c1N`: the residual activity in [1] amounted to 80%; in [2], 114%; in assay [3], 88%; in [4] it was 93%; in assay [5] it was 39%; in assay [6], 91%. For the same compound, the residual activity in assay [7] was determined as 82%; in assay [8], 102%; in assay [9], 96%; in assay [10] it was 96%.
On to `NC(=O)c1ccc2[nH]c(-c3ccc(Oc4ccc(Cl)cc4)cc3)nc2c1`, for which the residual activity came to 22% in assay [1]; 84% in assay [2]; 59% in [3]; 78% in [4]; 86% in assay [5]; 44% in assay [6]. Also, the residual activity in assay [7] worked out at 10%; in assay [8], 88%; in assay [9], 80%; in assay [10], 89%.
Regarding `N#Cc1cnc2cnc(NCc3cccnc3)cc2c1Nc1ccc(F)c(Cl)c1`, the residual activity in assay [1] came to 2%; in [2], 58%; in assay [3] it was 60%; in assay [4], 87%; in assay [5] it was 74%; in [7], 3%. Also, the residual activity in assay [8] was 91%; in [10], 120%.
As to `Nc1cccc(-c2cc3c(Oc4cccc(O)c4)ncnc3[nH]2)c1`, the residual activity in assay [1] was 0%; in [2], 3%; in assay [3], -1%; in [4], 0%; in assay [5], -2%; in [6], 42%. In addition, the residual activity in [7] was found to be 8%; in assay [8], 93%; in assay [9] it was 93%; in assay [10] it was 92%.
Turning to `O=C1NC(=O)c2c1c1c3ccccc3[nH]c1c1[nH]c3cc(Br)ccc3c21`, the residual activity in assay [1] is 3%; in assay [2], 78%; in [3], 68%; in assay [4] it was 85%; in [5], 62%; in assay [6] it was 88%. Further, the residual activity was 74% in [7], 89% in assay [8], 89% in [9] and 96% in assay [10].
On to `N#CC(C#N)=C(N)/C(C#N)=C/c1ccc(O)cc1`, for which the residual activity in [1] came out at 95%; in assay [2], 79%; in [3], 86%; in [5], 91%; in assay [6], 84%; in assay [7] it was 61%. Besides, the residual activity in assay [9] turned out to be 95%; in assay [10] it was 98%.
